# CHX counter: affects cycloheximide protein synthesis inhibition readout, counter-screen | cell reporter, cycloheximide protein synthesis inhibition counterscreen | AID 2314 | max response, % | 300,000 tested, 12% active; in the data active = max response mostly above about 13%, no sharp cut-off; inactive = mostly below about 14%; also: read at 38.3 µM for the half of the compounds with a filed dose; 0% is about no effect
# RE007 growth inh: less growth of the S. pombe RE007 Vpr strain; S. pombe RE007 Vpr strain, BacTiter-Glo ATP luminescence, 24 h; Potency, µM (titrated, usually from 92.2 µM), for inactives: top-dose activity change, negative = less growth, hits mostly inhibitors; 360,000 tested, 0.21% active; AID 651644; active = well fitted falling curve with a large enough effect; inconclusive = small, poorly fitted or top-dose-only effect; inactive = no such curve, though single readings can be large or run the other way; also: potency is read from the fitted curve at half-maximal effect; % is scaled to controls: 0 for no effect and ±100 for the full control effect; nearly all actives have a fitted effect of over 50% in size
#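 Fission yeast RE007 carrying one integrated HIV-1 vpr copy, seeded at OD 0.01 in PMG+AL medium with 23 nL pinned compound. Grown 24 h at 30 degrees; viability read by BacTiter-Glo luminescence after 5 min.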
# Giardia FBPA inh: inhibitors of Giardia lamblia fructose-1,6-bisphosphate aldolase. A8B2U2. purified Giardia FBPA. Potency, µM (doses to about 59.6 µM), for inactives: at the top dose activity, negative = inhibition, hits mostly inhibitors. 290,000 tested, 0.71% active. AID 2451; also: potency is read from the fitted curve at half-maximal effect; % is scaled to controls: 0 for no effect and ±100 for the full control effect; nearly all actives have a fitted effect of over 55% in size
# Target sequence (A8B2U2 whole entry, looked up): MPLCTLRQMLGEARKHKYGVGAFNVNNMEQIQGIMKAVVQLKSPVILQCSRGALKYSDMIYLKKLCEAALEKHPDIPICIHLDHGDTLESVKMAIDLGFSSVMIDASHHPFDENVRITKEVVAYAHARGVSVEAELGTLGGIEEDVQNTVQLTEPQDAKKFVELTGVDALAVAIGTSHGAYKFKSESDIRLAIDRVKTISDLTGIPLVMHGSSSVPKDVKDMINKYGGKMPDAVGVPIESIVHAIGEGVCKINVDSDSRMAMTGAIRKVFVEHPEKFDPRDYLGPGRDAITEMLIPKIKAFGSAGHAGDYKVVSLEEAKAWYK
#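 Giardia FBPA (40 nM reagent) was preincubated 10 min at RT with compound (up to 57.5 uM final), then substrate plus GAPDH/TPI/NAD/arsenate coupling system with diaphorase/resazurin was added; resorufin fluorescence (525/598 nm) was read after 20 min.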
# Shiga inhibitor: Shiga toxin inhibition | Vero cells, Shiga toxin protein synthesis inhibition reporter | AID 2315 | inhibition, % at 38.7 µM | 290,000 tested, 9.2% active; in the data active = inhibition mostly above about 28%, no sharp cut-off; inactive = mostly below about 43%; also: 0% is about no effect
# LmPK inh: LmPK (Leishmania mexicana) enzyme inhibition; purified LmPK, Kinase-Glo ATP luminescence, 1 h; Potency, µM (top dose mostly 57.5 µM), for inactives: top-dose activity change, negative = inhibition, most hits filed as inhibitors; 290,000 tested, 0.37% active; AID 1721; also: potency is read from the fitted curve at half-maximal effect; % is scaled to controls: 0 for no effect and ±100 for the full control effect
#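 In 50 mM imidazole pH 7.2 with 7 mM MgCl2, LmPK (0.1 nM) turned over PEP (0.5 mM) and ADP (0.1 mM) for 1 h at room temperature. Luciferase read-out of ATP.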
# TbPYK inhibitor: inhibitors of Trypanosoma brucei pyruvate kinase | Q57TT1 | TbPYK enzyme, Kinase-Glo Plus ATP luminescence, 45 min | Potency, µM (highest dose often 76.8 µM), for the others: at the top dose activity, negative = inhibition, hits mostly inhibitors | 410,000 tested, 0.12% active; also: potency is read from the fitted curve at half-maximal effect; % is scaled to controls: 0 for no effect and ±100 for the full control effect; nearly all actives have a fitted effect of over 50% in size
#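 Screened from lowest to highest concentration, compounds were pinned into TbPYK/substrate mixtures, and ADP (130 uM final) was added. Plates sat at room temperature for 45 min prior to Kinase-Glo Plus detection by luminescence.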
# * marks the source's active call; other numbers are inactive results; ? = inconclusive; nt = no result shown; [ ] = another dose, or the depositor's remark. Shown is part of a subset that was picked to be rich in hits. Unless noted, calls follow the shape of the dose curve; as a rule, active = well fitted curve in the direction sought with a large enough effect; inconclusive = small, poorly fitted or top-dose-only effect, or another doubt; inactive = no such curve, though single readings can be large; an effect the other way counts as inactive or inconclusive.
SMILES,CHX counter,RE007 growth inh,Giardia FBPA inh,Shiga inhibitor,LmPK inh,TbPYK inhibitor
O=C(N/N=C/c1ccc2c(c1)OCO2)c1ccc(NC(=O)c2ccccc2Cl)cc1,12,0%,-7%,25,-4%,-3%
COc1cc(NC(=O)c2cccs2)ccc1NC(=O)c1ccco1,40*,5%,-8%,127*,4%,5%
COc1cc(NC(=O)C/C(C)=N/NC(=O)Cc2ccccc2)c(OC)cc1Cl,10,-1%,4%,-3,1%,-11%
CC(C)C(NC(=O)OCc1ccccc1)C(=O)OCC(=O)N1CCCCC1 (configuration not stated),44*,10%,3%,69*,-2%,2%
CCOC(=O)C1CCN(C(=O)CSc2n[nH]c(-c3ccc(F)cc3)n2)CC1,nt,nt,nt,nt,nt,-6%
O=C(CSc1nnc(-c2ccco2)o1)c1ccccc1,33*,-29%,-14%,66,-2%,-12%
COc1cc2c(-c3ccc(C)cc3)nc3c(c(C)nn3-c3ccccc3)c2cc1OC,nt,nt,nt,nt,nt,0%
Cc1ccc(SCC(=O)n2nc(C)cc2C)cc1,-2,6%,2%,-2,-7%,-2%
CCOC(=O)N/N=C/c1cn(CCCOc2ccc(C)cc2)c2ccccc12,64*,-6%,0%,42*,1%,-6%
O=C(CSc1ncccn1)Nc1ccc2c(c1)CCC2,36*,9%,8%,129*,-2%,-4%
Nc1ccc(-c2nc3c(Cl)c(N)ccc3[nH]2)cc1,15,-9%,-2%,78*,?,-10%
Cc1csc(NC(=O)CSc2nsc(SCC(=O)Nc3nc(C)cs3)c2C#N)n1,41*,8%,3%,117*,4%,7%
CCOC(=O)COc1ncn(-c2ccccc2)n1,-1,-18%,-3%,-6,-5%,2%
Nc1c(C(=O)c2ccc(Cl)cc2)sc2nsc(SCCN3CCOCC3)c12,6,18%,?,19,3%,-17%
Cc1nnc(SCC(=O)Nc2ncc(Cc3ccc(F)cc3)s2)n1N,2,-15%,0%,9,-3%,5%
COc1cccc(C(=O)c2c[nH]c(C(=O)NCCCN3CCOCC3)c2)c1,7,7%,1%,14,0%,-11%
O=c1cc(CSCc2ccc(Cl)cc2)[nH]c(=O)[nH]1,6,-6%,17%,-4,2%,4%
COc1ccc(CNc2ccc(Br)cc2)cc1,36*,-7%,2%,126*,-5%,-5%
Cc1cc(C(=O)Nc2ccccc2C)on1,0,9%,13%,-2,0%,2%
Cc1ccc2cc(C)c3nnc(SCC(=O)c4cccs4)n3c2c1C,38*,?,1%,26,0%,?
O=C(Nc1ccc(-c2nc3cc(Cl)ccc3o2)cc1)c1cc2ccccc2o1,nt,nt,nt,nt,nt,6%
Cc1ccc(C(=O)N2CCCC(Nc3ccc(F)cc3)C2)cc1C (configuration not stated),7,6%,nt,-5,-7%,1%
Cc1csc(NC(=O)/C=C/c2ccc(C)o2)n1,31*,-20%,-15%,73*,-1%,-2%
O=C(c1cc(-c2cccs2)on1)N1CCCc2ccccc21,39*,-1%,7%,73*,3%,2%
Clc1ccc(NCc2ccsc2)cc1,13*,nt,?,27*,-6%,nt
COc1ccc(-c2cc(C(=O)Oc3ccc(C)cc3)c3ccccc3n2)cc1,nt,nt,nt,nt,nt,1%
COc1cc2c(cc1OC)C(COc1ccc(F)cc1)N(C(=O)Cc1ccc(F)cc1)CC2 (configuration not stated),nt,nt,nt,nt,nt,-1%
CCOc1ccc2nc(COC(=O)c3ccncc3)c(C(=O)c3ccccc3)[n+]([O-])c2c1,27*,-9%,-8%,52*,5%,2%
COc1ccccc1CNC(=O)c1n[nH]c2ccccc12,29*,-1%,-4%,46*,-3%,-3%

# Bioassay records deposited in PubChem by National Center for Advancing Translational Sciences (NCATS).
